Structures are written as SMILES. Results filed as inconclusive are left out. Calls of active or inactive are those of the source. Unless noted, calls come from the whole dose curve; as a rule, active = well fitted curve in the direction sought with a large enough effect in the repeat runs; inconclusive = weak or mixed curves; inactive = no such curve, though single readings can be large; an effect the other way counts as inactive or inconclusive.

The record followed here is PubChem BioAssay (Tox21).

A short description of assay [1]: qHTS assay to identify small molecule that activate the aryl hydrocarbon receptor (AhR) signaling pathway - cell viability counter screen (AID 743086).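 Note: HepG2 liver cells carrying the AhR DRE luciferase reporter; series mostly up to about 70 µM; nearly all actives have a fitted effect of over 45% in size.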 The procedure, abridged:
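Cytotoxicity counter screen: CellTiter-Fluor signal (30 min, 37 C) in 4000 HepG2 cells/well carrying the DRE-luciferase reporter, following 24 h compound exposure at 37 C.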

A short description of assay [2]: qHTS assay for small molecule agonists of the antioxidant response element (ARE) signaling pathway (AID 743202; active = well fitted activation curve with a large enough effect in the signal ratio in the repeat runs, not every such curve was filed as active; the % refers to the signal ratio). The procedure, abridged: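 An ARE-responsive beta-lactamase gene stably integrated in HepG2 cells serves as reporter. After 5 h plating and 16 h compound incubation at 37 C, fluorescence of the B/G FRET substrate was measured.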
The nature of assay [3]: qHTS assay for small molecule agonists of the antioxidant response element (ARE) signaling pathway - cell viability counter screen (AID 743203; calls by dose curve; note: nearly all actives have a fitted effect of over 55% in size; note: potency is the fitted concentration of half-maximal effect). The procedure, abridged: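 CellSensor ARE-bla HepG2 cells, 2,000 per well, rested 5 hrs at 37C/5% CO2, then exposed to compound in DMSO for 16 hrs; viability read as CellTiter-Glo luminescence after 30 min at room temperature, in the reporter wells.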

Assay [4] is described as follows: qHTS assay for small molecule activators of the heat shock response signaling pathway - cell viability counter screen (AID 743209). Note: nearly all actives have a fitted effect of over 50% in size. Note: potency is the fitted concentration of half-maximal effect. The procedure, abridged: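 CellSensor HSE-bla HeLa cells, plated overnight at 37 C/5% CO2, were exposed to compounds in DMSO for 5 h at 37 C. Viability was then read in the same wells by CellTiter-Glo luminescence after 30 min at room temperature.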

A short description of assay [5]: qHTS assay for small molecule activators of the heat shock response signaling pathway (AID 743210; active = well fitted activation curve with a large enough effect in the signal ratio in the repeat runs, with a control signal flat, not every such curve was filed as active; the % refers to the signal ratio;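 note: HeLa cells with beta-lactamase reporter driven by heat shock elements; series mostly up to about 63 µM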). In outline: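 In HSE-bla HeLa cells, 5 h compound incubation (37 C) precedes addition of LiveBLAzer B/G substrate; after 2.5 h at room temperature, fluorescence intensity indicates reporter induction.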
Assay [6] can be described thus: qHTS assay to identify small molecule agonists of the peroxisome proliferator-activated receptor delta (PPARd) signaling pathway - cell viability counter screen (AID 743211). Note: nearly all actives have a fitted effect of over 55% in size. The procedure, abridged:
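Viability was measured as CellTiter-Glo luminescence (30 min, room temperature) in the same wells as the beta-lactamase readout. GeneBLAzer PPARd UAS-bla HEK293H cells received compound after 5 h plating and were incubated 17 h at 37 C.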

The target of assay [7] is Peroxisome proliferator-activated receptor delta (Homo sapiens) (UniProt Q03181). Put plainly: qHTS assay to identify small molecule agonists of the peroxisome proliferator-activated receptor delta (PPARd) signaling pathway (AID 743212; calls by dose curve). In outline: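 HEK293H UAS-bla reporter cells, human PPARd system; compounds delivered in DMSO after 5 h plating, then at 37 C. Beta-lactamase FRET read, 2 h RT substrate step.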

Assay [8] is described as follows: qHTS assay to identify small molecule antagonists of the peroxisome proliferator-activated receptor delta (PPARd) signaling pathway - cell viability counter screen (AID 743213). Note: nearly all actives have a fitted effect of over 50% in size. The procedure, abridged: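 HEK293H cells with the PPARd UAS-bla reporter, co-treated 17 h at 37 C with compounds and L165041 (300 nM final), were lysed with CellTiter-Glo. Luminescence indicated viable cell content.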

Assay [9] concerns the target Peroxisome proliferator-activated receptor delta (Homo sapiens) (UniProt Q03181). Kind of assay: qHTS assay to identify small molecule antagonists of the peroxisome proliferator-activated receptor delta (PPARd) signaling pathway (AID 743215; active = well fitted inhibition curve with a large enough effect in the signal ratio in the repeat runs, not every such curve was filed as active; the % refers to the signal ratio;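 note: cells stimulated with agonist L165041 at 300 nM final during compound exposure; series mostly up to about 62 µM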). In outline:
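PPARd UAS-bla HEK293H cells were pre-incubated 5 h at 37 C, then given test compounds in DMSO plus agonist L165041 (300 nM final). After 17 h at 37 C, beta-lactamase FRET substrate was added; fluorescence read after 2 h at room temperature.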

For assay [10], the target named is Bile acid receptor (Homo sapiens) (UniProt Q96RI1). Put plainly: qHTS assay to identify small molecule antagonists of the farnesoid-X-receptor (FXR) signaling pathway (AID 743217; active = well fitted inhibition curve with a large enough effect in the signal ratio in the repeat runs, not every such curve was filed as active; the % refers to the signal ratio). In outline:
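FXR-UAS-bla HEK 293T cells pre-incubated 5 h at 37 °C, then exposed to compounds with chenodeoxycholic acid (50 uM final) for 16 h at 37 °C. Beta-lactamase reporter read by LiveBLAzer B/G FRET substrate fluorescence after 2 h at room temperature.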

Assay [11] can be described thus: qHTS assay to identify small molecule agonists of the farnesoid-X-receptor (FXR) signaling pathway - cell viability counter screen (AID 743218). Note: nearly all actives have a fitted effect of over 45% in size. In outline: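 FXR-UAS-bla HEK 293T cells, plated 5 h at 37 C, were exposed to compounds for 16 h at 37 C. CellTiter-Glo was then added to the same wells as the bla readout; luminescence read after 30 min at room temperature.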

Assay [12] deals with Bile acid receptor (Homo sapiens) (UniProt Q96RI1). Put plainly: qHTS assay to identify small molecule agonists of the farnesoid-X-receptor (FXR) signaling pathway (AID 743220; active = well fitted activation curve with a large enough effect in the signal ratio in the repeat runs, not every such curve was filed as active; the % refers to the signal ratio). In outline: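 Beta-lactamase reporter under UAS control in GeneBLAzer FXR HEK 293T cells (5000/well) measured with LiveBLAzer FRET substrate after 2 h at room temperature. Compound exposure lasted 16 h at 37C.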

Assay [13] in a line: qHTS assay to identify small molecule antagonists of the farnesoid-X-receptor (FXR) signaling pathway - cell viability counter screen (AID 743221; active = well fitted cell-killing curve with a large enough effect in the repeat runs, not every such curve was filed as active; note: nearly all actives have a fitted effect of over 50% in size). In outline: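 Cytotoxicity counter screen run in the FXR-bla reporter wells: HEK 293T cells exposed to compound with 50 uM (final) chenodeoxycholic acid for 16 h, 37 C, then viability measured by CellTiter-Glo luminescence after 30 min, room temperature.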

Assay [14] addresses Vitamin D3 receptor (Homo sapiens) (UniProt P11473). Put plainly: qHTS assay to identify small molecule agonists of the vitamin D receptor (VDR) signaling pathway (AID 743222; calls by dose curve). The procedure, abridged:
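VDR-bla cells were plated 4 h at 37C/5% CO2, then exposed to compounds in DMSO for 16 h. After LiveBLAzer B/G FRET substrate addition and 2 h at room temperature, beta-lactamase reporter fluorescence was read.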

Assay [15] shares this target. Put plainly: qHTS assay to identify small molecule antagonists of the vitamin D receptor (VDR) signaling pathway (AID 743223; active = well fitted inhibition curve with a large enough effect in the signal ratio in the repeat runs, not every such curve was filed as active; the % refers to the signal ratio). In outline:
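Antagonist mode: compound added to VDR-bla cells alongside agonist 1alpha,25-dihydroxyvitamin D3 (3 nM final), incubation 16 h at 37C. Read-out is LiveBLAzer FRET fluorescence, 2 h at room temperature.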

The nature of assay [16]: qHTS assay to identify small molecule agonists of the vitamin D receptor (VDR) signaling pathway - cell viability counter screen (AID 743224). Note: nearly all actives have a fitted effect of over 50% in size. Note: potency is the fitted concentration of half-maximal effect. The procedure, abridged: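 VDR-bla cells were preincubated 4 h at 37C/5% CO2, then exposed to compounds for 16 h. After the 2 h room-temperature bla FRET read, CellTiter-Glo was added to the same wells and luminescence read after 30 min.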

Assay [17] can be described thus: qHTS assay to identify small molecule antagonists of the peroxisome proliferator-activated receptor gamma (PPARg) signaling pathway - cell viability counter screen (AID 743194). Note: nearly all actives have a fitted effect of over 55% in size. The note with it: Potency: co-treated with 50 nM rosiglitazone. In outline:
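Viability was measured as CellTiter-Glo luminescence in GeneBLAzer PPARg UAS-bla HEK293H cells. These cells had been exposed 17 h at 37 C to compounds together with rosiglitazone at 50 nM final, with the beta-lactamase readout taken in the same wells.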

Assay [18] has as its target Peroxisome proliferator-activated receptor gamma (Homo sapiens) (UniProt P37231). Put plainly: qHTS assay to identify small molecule antagonists of the peroxisome proliferator-activated receptor gamma (PPARg) signaling pathway (AID 743191; calls by dose curve; note: series mostly up to about 63 µM; nearly all actives have a fitted effect of over 30% in size). The procedure, abridged: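 Beta-lactamase reporter under UAS control in HEK293H PPARg-bla cells; compound treatment 17 h at 37C. Read-out: fluorescence intensity after 1 h room-temperature incubation with LiveBLAzer B/G FRET substrate.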

For assay [19] the target is unchanged. Put plainly: qHTS assay to identify small molecule agonists of the peroxisome proliferator-activated receptor gamma (PPARg) signaling pathway (AID 743094; active = well fitted activation curve with a large enough effect in the signal ratio in the repeat runs, not every such curve was filed as active; the % refers to the signal ratio). The procedure, abridged: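 GeneBLAzer PPARg UAS-bla HEK293H cells carrying a stably integrated beta-lactamase reporter were pre-incubated 5 h at 37C, then exposed to compounds in DMSO for 17 h at 37C; LiveBLAzer B/G FRET substrate was added for 1 h at room temperature and fluorescence read.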

Vitamin D3 receptor (Homo sapiens), sequence (P11473 whole entry, looked up): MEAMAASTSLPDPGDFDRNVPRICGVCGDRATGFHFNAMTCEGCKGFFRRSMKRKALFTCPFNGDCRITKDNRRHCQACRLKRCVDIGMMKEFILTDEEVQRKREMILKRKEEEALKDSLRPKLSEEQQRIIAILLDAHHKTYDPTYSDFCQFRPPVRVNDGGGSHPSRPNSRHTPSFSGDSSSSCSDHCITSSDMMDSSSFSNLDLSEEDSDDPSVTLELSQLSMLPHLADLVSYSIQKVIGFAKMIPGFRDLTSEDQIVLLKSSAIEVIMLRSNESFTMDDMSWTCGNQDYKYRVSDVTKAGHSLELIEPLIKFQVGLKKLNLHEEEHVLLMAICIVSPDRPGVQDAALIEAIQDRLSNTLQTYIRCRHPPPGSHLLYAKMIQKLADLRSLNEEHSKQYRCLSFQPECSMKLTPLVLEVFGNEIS
Bile acid receptor (Homo sapiens), sequence (Q96RI1 whole entry, looked up): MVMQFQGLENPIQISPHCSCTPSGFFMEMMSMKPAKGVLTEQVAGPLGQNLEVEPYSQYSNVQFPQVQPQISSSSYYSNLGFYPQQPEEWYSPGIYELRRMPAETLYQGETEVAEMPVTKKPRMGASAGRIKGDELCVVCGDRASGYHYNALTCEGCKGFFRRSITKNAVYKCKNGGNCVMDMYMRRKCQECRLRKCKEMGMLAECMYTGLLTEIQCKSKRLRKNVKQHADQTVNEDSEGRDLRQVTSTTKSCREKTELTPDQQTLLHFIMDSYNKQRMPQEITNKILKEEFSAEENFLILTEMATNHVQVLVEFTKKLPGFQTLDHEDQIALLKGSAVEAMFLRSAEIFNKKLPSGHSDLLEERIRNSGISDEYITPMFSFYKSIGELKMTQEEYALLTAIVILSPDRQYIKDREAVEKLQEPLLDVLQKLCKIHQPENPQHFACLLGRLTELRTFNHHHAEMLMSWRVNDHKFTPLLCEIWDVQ
Peroxisome proliferator-activated receptor gamma (Homo sapiens), sequence (P37231 whole entry, looked up): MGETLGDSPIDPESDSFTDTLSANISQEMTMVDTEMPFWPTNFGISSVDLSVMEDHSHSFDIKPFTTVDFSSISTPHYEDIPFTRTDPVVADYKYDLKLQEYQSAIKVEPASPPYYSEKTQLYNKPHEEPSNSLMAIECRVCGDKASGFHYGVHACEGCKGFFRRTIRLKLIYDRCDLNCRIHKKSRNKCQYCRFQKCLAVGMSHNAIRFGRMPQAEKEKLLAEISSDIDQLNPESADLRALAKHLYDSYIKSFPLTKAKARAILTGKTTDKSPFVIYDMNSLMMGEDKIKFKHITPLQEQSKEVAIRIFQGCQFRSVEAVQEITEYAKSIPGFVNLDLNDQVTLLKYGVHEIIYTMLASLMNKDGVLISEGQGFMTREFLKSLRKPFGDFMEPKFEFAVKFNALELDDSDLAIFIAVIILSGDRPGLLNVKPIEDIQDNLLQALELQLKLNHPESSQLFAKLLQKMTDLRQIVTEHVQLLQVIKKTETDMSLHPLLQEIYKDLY
Peroxisome proliferator-activated receptor delta (Homo sapiens), sequence (Q03181 whole entry, looked up): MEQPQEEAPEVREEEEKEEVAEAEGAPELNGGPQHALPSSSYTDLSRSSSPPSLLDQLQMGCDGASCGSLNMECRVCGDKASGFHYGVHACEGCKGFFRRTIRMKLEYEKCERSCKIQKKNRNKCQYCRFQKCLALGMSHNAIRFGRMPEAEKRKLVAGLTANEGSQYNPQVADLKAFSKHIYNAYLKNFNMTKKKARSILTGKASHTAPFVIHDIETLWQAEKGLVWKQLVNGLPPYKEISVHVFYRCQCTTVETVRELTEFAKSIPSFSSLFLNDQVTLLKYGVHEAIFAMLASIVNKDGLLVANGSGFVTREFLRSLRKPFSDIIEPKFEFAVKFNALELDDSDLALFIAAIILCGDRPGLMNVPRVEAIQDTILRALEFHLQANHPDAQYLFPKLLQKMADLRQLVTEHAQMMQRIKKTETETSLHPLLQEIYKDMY

For `COCC(=O)N(c1c(C)cccc1C)N1CCOC1=O`, the compound was called inactive in [1], in assay [5], in assay [7], in [8], in [9] and in assay [12]. Further, the compound was called inactive in assay [13], in assay [14] and in [15]. The Potency result in assay [2], in [3], in assay [4], in [6], in assay [10] and in assay [11] was “inactive” each time. Moreover, in [16], the Potency result is “inactive”.

`CC(C(=O)c1ccccc1)N(C)C` (stereo not drawn): the Potency entry in [17], in assay [2], in [4], in assay [6], in assay [11] and in [16] was “inactive” each time. The result in [5], in assay [7], in [9] and in assay [13] was inactive.

As for `CCOC(=O)/C=C(C)/C=C/C[C@@H](C)CCCC(C)C`, the result in [1], in [7], in [12] and in assay [13] was inactive. In addition, the Potency in assay [4] was 38.9 µM (active); in assay [16] it was 34.7 µM (active). Besides, the Potency entry in assay [10] and in [11] was “inactive” in each case.

Consider `Cc1ncc2n1-c1ccc(Cl)cc1C(c1ccccc1F)=NC2`, for which the Potency entry in assay [18], in assay [17], in assay [3], in assay [4], in assay [6] and in [11] was “inactive” throughout. Further, in assay [16], the Potency entry is “inactive”. Moreover, the compound was called inactive in assay [5], in assay [8], in assay [13], in assay [14] and in assay [15].

Regarding `COc1cc(OC)nc(NC(=O)NS(=O)(=O)c2ncccc2OCC(F)(F)F)n1`, the compound was classed as inactive in assay [19], in [5], in [7], in assay [8], in assay [9] and in assay [12]. Moreover, the compound was classed as inactive in assay [13], in assay [14] and in [15]. The Potency result in assay [18], in assay [17], in [3], in [4], in [6] and in assay [10] was “inactive” throughout. In addition, the Potency result in assay [11] and in assay [16] was “inactive” in each case.

For `Cc1coc2c1CCC(C)C2` (stereo not drawn), the compound was called inactive in assay [1], in [5], in assay [7], in [8], in [9] and in assay [13]. Also, in assay [14], the outcome was inactive. The Potency entry in assay [17], in [4], in [6], in [11] and in [16] was “inactive” in each case.

As for `CC1COC2(c3ccccc3Cl)c3cc(Cl)ccc3NC(=O)CN12` (stereo not drawn), the Potency result in assay [18], in [3], in assay [4], in assay [6], in assay [11] and in [16] was “inactive” throughout. Also, the call in assay [5], in [7], in [8], in assay [13], in assay [14] and in [15] was inactive.

For the compound `COc1cccc2c1cc([N+](=O)[O-])c1c(C(=O)O)cc3c(c12)OCO3`, the Potency was 17.2 µM (active) in assay [3], 3.89 µM (active) in [4] and 15.5 µM (active) in assay [16]. The call in assay [5] was inactive. For the same compound, the Potency result in assay [6] and in assay [11] was “inactive” each time.

In the case of `CC1CCC(=O)O1` (stereo not drawn), the Potency entry in [17], in [3], in [4], in assay [6] and in assay [11] was “inactive” throughout. The call in assay [5], in assay [8], in [9], in [13] and in assay [15] was inactive.
